# HSF1 inhib = HSF1 inhibition | NIH3T3-HGL HSE-luciferase, MG132-induced, luminescence 8 h; active compounds read low | 0.77% of 300,000 active | activity change, negative = inhibition, % at 7.5 µM (by protocol);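 active means more than half of replicate wells show activity change below -50%, luminescence cut by over half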;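 further: luciferase reports HSF-1 transcriptional activity via heat shock element; 0% = median of DMSO wells and -100% = zero luminescence signal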
# NR0B1 inh = inhibitors of human orphan nuclear receptor DAX1 (NR0B1); AID 504766; 0.99% of 340,000 active; P51843; HEK293 Gal4-DAX1 luciferase reporter, luminescence; inhibition, % at 6.75 µM;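 active means inhibition above the mean over all tested compounds plus 3 SD, cut at about 4.2% in these data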;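 further: 0% = DAX1-transfected cells with DMSO and 100% = empty-vector control cells with DMSO; inhibition shows as a rise in luminescence from relieved DAX1 repression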
# FXN GAA850 act = frataxin GAA850 promoter activation | 0.56% of 360,000 active | HEK293 lucGAA850 FXN promoter luciferase reporter, 24 h; percent of 10 µM SAHA response | activation, % at 6 µM;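 active means activation above the average of all compounds screened plus 3 SD, cutoff fixed separately per campaign, cut at about 7.5% in these data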;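 further: 0% = DMSO wells and 100% = 10 µM SAHA wells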
# HSF1 activator = increases HSF-1 driven luciferase reporter signal; 1.7% of 300,000 active; activation, % at 9 µM; NIH3T3-HGL HSF-1 luciferase reporter, MG132, 8 h; 100% = twice DMSO control signal;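 active means mean replicate activation of at least 50% with a set share of replicates each reaching 50%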;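 further: 0% = median of the neutral control wells and 100% = twice that signal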
# AHR activator = activates the human aryl hydrocarbon receptor. P35869. AHR-responsive luciferase reporter cells, luminescence. activation, % at 5 µM. 2.5% of 320,000 active. AID 2796; in the data active means activation above about 47%;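 further: 0% = vehicle wells and 100% = reference agonist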
# AHR act confirm = confirmation of human aryl hydrocarbon receptor activators. shares compounds with AHR activator. human cells, AHR-responsive luciferase reporter, luminescence. activation, % at 9 µM. 87% of 2,300 active; in the data active means activation above about 49%;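 further: HepG2 hepatoma cells carrying a DRE-driven firefly luciferase reporter; 0% = vehicle wells and 100% = reference agonist wells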
# PXR act counter = counter-screen for AHR activators: human PXR activators; shares compounds with AHR activator; 88% of 2,300 active; activation, % at 11.6 µM; AID 434939; cell-based PXR reporter, luciferase luminescence; in the data active means activation above about 11%;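 further: human hepatoma DPX-2 cells expressing full-length human PXR; 0% = DMSO and 100% = reference agonist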
# Target sequence (O75469 whole entry, looked up): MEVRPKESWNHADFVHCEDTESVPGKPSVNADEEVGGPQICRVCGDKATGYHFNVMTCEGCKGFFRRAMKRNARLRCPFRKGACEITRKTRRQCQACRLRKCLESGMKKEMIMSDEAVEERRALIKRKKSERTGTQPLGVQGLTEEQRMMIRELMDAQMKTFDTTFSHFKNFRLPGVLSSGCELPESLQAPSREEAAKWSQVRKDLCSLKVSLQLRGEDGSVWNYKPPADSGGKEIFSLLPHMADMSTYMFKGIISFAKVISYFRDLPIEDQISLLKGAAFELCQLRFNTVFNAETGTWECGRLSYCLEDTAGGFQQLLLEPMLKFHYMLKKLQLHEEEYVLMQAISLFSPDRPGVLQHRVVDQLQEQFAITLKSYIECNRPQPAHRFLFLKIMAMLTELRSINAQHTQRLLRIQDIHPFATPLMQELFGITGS
# Starred values were filed as active, the others as inactive; · = no result given. Compounds with a hit are over-represented: about 5.4% of the library has one in this group of screens.
SMILES,HSF1 inhib,NR0B1 inh,FXN GAA850 act,HSF1 activator,AHR activator,others
CC(C)(C)n1cc(C(=O)c2ccc3ccccc3c2O)cn1,-71.8*,1.5,-1.8,-74.0,-4.1,
Nc1ccc(-c2ccc(N)cc2)cc1,·,1.1,-1.9,·,·,
O=C(COc1ccccc1)c1cn(Cc2ccccc2)c2ccccc12,16.1,-0.1,4.2,20.9,84.2*,AHR act confirm=66.2*;PXR act counter=103.4*
CCCCn1c(=O)c(C(=O)NCc2ccc(Cl)cc2)c(O)c2ccccc21,-0.2,2.0,1.0,-14.9,2.6,
CCn1cc(C(=O)c2cccs2)c2ccccc21,-8.4,-0.8,2.8,-13.6,49.0*,
O=C(Nc1ccc(F)cc1)N1Cc2ccccc2-n2nncc2C1,·,1.1,-0.4,·,·,
O=c1[nH]c(=O)n(Cc2ccccc2)c(O)c1/C=C1\C=Nc2ccccc21,-8.9,0.3,-0.5,-16.9,10.3,
CC1CCCC(C)N1/N=C/c1c[nH]c2ccc(Br)cc12 (centres undefined),6.9,-1.1,-2.2,5.4,88.9*,AHR act confirm=82.8*;PXR act counter=59.7*
O=c1[nH]c(=S)n(C2CC2)c(O)c1/C=N/Nc1cccc2ccccc12,1.8,-0.8,0.1,13.7,75.7*,
CC(=O)O/C(=C1\CC2C3CC=C4CC(OC(C)=O)CCC4(C)C3CCC2(C)C1=O)C(F)(F)F (centres undefined),·,-1.4,-0.7,·,·,
O=C1NC(=O)N(c2ccccc2)C(=O)/C1=C\c1ccc([N+](=O)[O-])s1,-7.7,·,·,8.7,0.0,
O=C(NCC1=C(c2ccc3ccccc3c2)C[C@@H]2CC[C@H]1N2Cc1ccco1)c1ccc([N+](=O)[O-])cc1,·,-1.5,-6.2,·,·,
CC(=O)O[C@@H]1/C=C/[C@](C)(O)C[C@@H](C)C/C=C/[C@H]2[C@@H]3O[C@]3(C)[C@@H](C)[C@H]3[C@H](Cc4ccccc4)NC(=O)[C@@]312,9.1,·,18.2*,12.5,5.3,
O=C1CN=C(c2ccc(Cl)cc2)c2oc3ccccc3c2N1,-2.8,·,2.6,15.1,103.6*,AHR act confirm=118.7*;PXR act counter=31.3*
CC1CN=C(Nc2ccc(N(C)C)cc2)S1 (centres undefined),-2.4,0.6,3.2,33.1,15.3,
O=C(CF)NC(NC(=S)Nc1cccc([N+](=O)[O-])c1)C(Cl)(Cl)Cl (centres undefined),7.2,-0.8,-0.3,36.9,-1.2,
CCCCn1c(=O)c(C(=O)Nc2ccccc2N)c(O)c2ccccc21,9.8,1.7,0.7,34.5,48.1*,
CCCC1C(C#N)=C(N)Oc2c1c(=O)oc1ccccc21 (centres undefined),-4.5,4.6*,1.4,13.7,-0.1,
COc1ccc(-n2c(C)nc3cc(C(=O)N4CCC5(CC4)OCCO5)ccc32)cc1,3.3,-0.4,3.2,-0.5,0.8,
CC1=C(O)C(=O)C=C2C1=CC=C1C2(C)CCC2(C)C3CC(C)(C(=O)O)CCC3(C)CCC12C (centres undefined),·,-5.0,-15.7,·,·,
CC(C)=CCOc1c2occc2cc2ccc(=O)oc12,-4.9,0.4,1.6,-4.9,114.4*,AHR act confirm=86.1*;PXR act counter=77.9*
O=C(CN1CC(c2ccccc2)CC1=O)NCc1ccc(F)cc1 (centres undefined),-66.3*,0.9,-0.2,-73.8,4.2,
COc1ccc2ccc(O)c(CN3CC=C(c4ccccc4)CC3)c2c1,163.8,-1.0,-1.2,200.7*,12.8,
Fc1cccc(F)c1CN1CCN(c2ccc(Cl)cc2)CC1,15.4,3.3,-0.3,59.9*,-0.8,
COc1ccccc1-n1c(CNCC2CCCO2)nc2ccccc2c1=O (centres undefined),1.5,-2.5,2.4,18.6,81.3*,AHR act confirm=48.4*;PXR act counter=37.5*
CCC1C2Cc3ccc(O)cc3C1(CC)CCN2C (centres undefined),·,2.1,-0.8,·,·,
Cc1cccc(N2CCc3c2nc2ccccc2c3N)c1,-4.7,0.0,1.6,1.5,82.9*,AHR act confirm=85.7*;PXR act counter=54.8*
Cc1ccc(-c2nn(Cc3ccccc3)cc2C=O)cc1C,44.6,-1.4,2.6,69.7*,6.7,
Cc1ccsc1C(=O)C1CCCN(Cc2ccccc2O)C1 (centres undefined),20.0,-0.1,0.3,58.0*,3.2,

# Compound activity from PubChem.
